In PubChem BioAssay (Tox21) one finds outcome and Potency data, which are given here for 6 compounds.

The target of assay [1] is Peroxisome proliferator-activated receptor delta (Homo sapiens) (UniProt Q03181). The assay can be described thus: qHTS assay to identify small molecule agonists of the peroxisome proliferator-activated receptor delta (PPARd) signaling pathway (AID 743212). In short, it runs like this: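 GeneBLAzer PPARd UAS-bla HEK293H cells (beta-lactamase reporter under UAS control), plated and rested 5 h at 37 C, then exposed to compounds in DMSO at 37 C; LiveBLAzer B/G FRET substrate added, 2 h room temperature, fluorescence read.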
Chain of Peroxisome proliferator-activated receptor delta (Homo sapiens) (Q03181 whole entry, looked up): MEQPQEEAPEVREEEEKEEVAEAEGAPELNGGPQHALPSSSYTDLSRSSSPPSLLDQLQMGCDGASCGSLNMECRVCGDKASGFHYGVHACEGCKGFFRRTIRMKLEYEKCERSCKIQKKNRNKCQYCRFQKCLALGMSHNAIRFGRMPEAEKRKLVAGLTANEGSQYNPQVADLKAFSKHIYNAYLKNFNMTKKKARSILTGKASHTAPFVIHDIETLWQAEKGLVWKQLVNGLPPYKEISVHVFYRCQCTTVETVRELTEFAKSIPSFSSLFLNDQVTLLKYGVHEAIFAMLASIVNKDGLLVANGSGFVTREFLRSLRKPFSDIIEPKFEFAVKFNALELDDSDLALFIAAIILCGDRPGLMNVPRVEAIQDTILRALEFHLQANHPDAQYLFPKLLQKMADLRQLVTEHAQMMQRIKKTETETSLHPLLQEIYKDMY

A short description of assay [2]: qHTS assay to identify small molecule antagonists of the peroxisome proliferator-activated receptor delta (PPARd) signaling pathway - cell viability counter screen (AID 743213; active means well fitted curve in the direction sought with a large enough effect in the repeat runs; an effect the other way counts as inactive or inconclusive; further: nearly all actives have a fitted effect of over 50% in size). Put shortly:
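HEK293H PPARd UAS-bla cells, 5 h pre-incubation, compound + L165041 300 nM final, 17 h 37 C; B/G FRET substrate 2 h RT; then CellTiter-Glo 30 min RT, luminescence.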

The target in assay [3] is Peroxisome proliferator-activated receptor delta (Homo sapiens) (UniProt Q03181). The assay can be described thus: qHTS assay to identify small molecule antagonists of the peroxisome proliferator-activated receptor delta (PPARd) signaling pathway (AID 743215; active means well fitted inhibition curve with a large enough effect in the signal ratio in the repeat runs, not every such curve was filed as active; the % refers to the signal ratio;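 further: cells stimulated with agonist L165041 at 300 nM final during compound exposure; series mostly up to about 62 µM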). Put shortly:
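PPARd UAS-bla HEK293H cells were pre-incubated 5 h at 37 C, then given test compounds in DMSO plus agonist L165041 (300 nM final). After 17 h at 37 C, beta-lactamase FRET substrate was added; fluorescence read after 2 h at room temperature.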

The target in assay [4] is Bile acid receptor (Homo sapiens) (UniProt Q96RI1). The assay can be described thus: qHTS assay to identify small molecule antagonists of the farnesoid-X-receptor (FXR) signaling pathway (AID 743217; active means well fitted inhibition curve with a large enough effect in the signal ratio in the repeat runs, not every such curve was filed as active; the % refers to the signal ratio). In short, it runs like this: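 FXR-UAS-bla HEK 293T cells pre-incubated 5 h at 37 °C, then exposed to compounds with chenodeoxycholic acid (50 uM final) for 16 h at 37 °C. Beta-lactamase reporter read by LiveBLAzer B/G FRET substrate fluorescence after 2 h at room temperature.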
Chain of Bile acid receptor (Homo sapiens) (Q96RI1 whole entry, looked up): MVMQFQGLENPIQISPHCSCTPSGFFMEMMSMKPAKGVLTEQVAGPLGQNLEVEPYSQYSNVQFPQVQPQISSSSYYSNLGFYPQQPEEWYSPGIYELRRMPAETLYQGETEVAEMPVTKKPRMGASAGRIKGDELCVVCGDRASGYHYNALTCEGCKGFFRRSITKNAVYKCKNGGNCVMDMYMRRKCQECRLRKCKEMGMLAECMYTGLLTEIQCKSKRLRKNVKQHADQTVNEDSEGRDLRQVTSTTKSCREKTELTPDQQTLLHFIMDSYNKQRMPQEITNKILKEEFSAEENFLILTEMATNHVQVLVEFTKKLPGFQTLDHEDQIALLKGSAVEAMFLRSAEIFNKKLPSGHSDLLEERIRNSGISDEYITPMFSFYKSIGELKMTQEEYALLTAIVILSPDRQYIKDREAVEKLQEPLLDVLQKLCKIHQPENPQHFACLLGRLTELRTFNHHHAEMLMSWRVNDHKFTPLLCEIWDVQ

Assay [5] can be described thus: qHTS assay to identify small molecule agonists of the farnesoid-X-receptor (FXR) signaling pathway - cell viability counter screen (AID 743218; active means well fitted curve in the direction sought with a large enough effect in the repeat runs; an effect the other way counts as inactive or inconclusive; further: nearly all actives have a fitted effect of over 45% in size). In short, it runs like this:
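FXR-UAS-bla HEK 293T cells, plated 5 h at 37 C, were exposed to compounds for 16 h at 37 C. CellTiter-Glo was then added to the same wells as the bla readout; luminescence read after 30 min at room temperature.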
Background: qHTS replaces the single test concentration by a dilution series.

For assay [6], the target named is Bile acid receptor (Homo sapiens) (UniProt Q96RI1). The assay can be described thus: qHTS assay to identify small molecule agonists of the farnesoid-X-receptor (FXR) signaling pathway (AID 743220; active means well fitted activation curve with a large enough effect in the signal ratio in the repeat runs, not every such curve was filed as active; the % refers to the signal ratio). Put shortly: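 Beta-lactamase reporter under UAS control in GeneBLAzer FXR HEK 293T cells (5000/well) measured with LiveBLAzer FRET substrate after 2 h at room temperature. Compound exposure lasted 16 h at 37C.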

The nature of assay [7]: qHTS assay to identify small molecule antagonists of the farnesoid-X-receptor (FXR) signaling pathway - cell viability counter screen (AID 743221; active means well fitted cell-killing curve with a large enough effect in the repeat runs, not every such curve was filed as active; further: nearly all actives have a fitted effect of over 50% in size). Put shortly:
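CellTiter-Glo, 30 min RT, luminescence; same wells as the LiveBLAzer FRET read. Cells: FXR-UAS-bla HEK 293T. Treatment: compound with chenodeoxycholic acid 50 uM final, 16 h at 37 C.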

Assay [8] has as its target Vitamin D3 receptor (Homo sapiens) (UniProt P11473). The assay can be described thus: qHTS assay to identify small molecule agonists of the vitamin D receptor (VDR) signaling pathway (AID 743222). Put shortly: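 VDR-bla cells were plated 4 h at 37C/5% CO2, then exposed to compounds in DMSO for 16 h. After LiveBLAzer B/G FRET substrate addition and 2 h at room temperature, beta-lactamase reporter fluorescence was read.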

For assay [9] the target is unchanged. The assay can be described thus: qHTS assay to identify small molecule antagonists of the vitamin D receptor (VDR) signaling pathway (AID 743223; active means well fitted inhibition curve with a large enough effect in the signal ratio in the repeat runs, not every such curve was filed as active; the % refers to the signal ratio). In short, it runs like this:
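After VDR-bla cells are plated and left 4 h at 37C, DMSO-dissolved compounds and 3 nM (final) calcitriol agonist are added. Incubation continues 16 h at 37C; FRET beta-lactamase substrate then develops 2 h at room temperature.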

Assay [10] in a line: qHTS assay to identify small molecule agonists of the vitamin D receptor (VDR) signaling pathway - cell viability counter screen (AID 743224; active means well fitted curve in the direction sought with a large enough effect in the repeat runs; an effect the other way counts as inactive or inconclusive; further: nearly all actives have a fitted effect of over 50% in size; further: potency means the concentration at half of the fitted maximal effect). In short, it runs like this:
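VDR-bla cells were preincubated 4 h at 37C/5% CO2, then exposed to compounds for 16 h. After the 2 h room-temperature bla FRET read, CellTiter-Glo was added to the same wells and luminescence read after 30 min.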

A short description of assay [11]: qHTS assay to identify small molecule antagonists of the vitamin D receptor (VDR) signaling pathway - cell viability counter screen (AID 743225; active means well fitted curve in the direction sought with a large enough effect in the repeat runs; an effect the other way counts as inactive or inconclusive; further: nearly all actives have a fitted effect of over 50% in size). In short, it runs like this: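 Cytotoxicity toward the VDR-bla HEK 293T line was scored by ATP-based CellTiter-Glo luminescence, read in the wells already used for the beta-lactamase readout after 16 h compound treatment under 3 nM 1-alpha,25-dihydroxyvitamin D3 stimulation.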

Assay [12] is described as follows: qHTS assay to identify small molecule agonists of the NFkB signaling pathway - cell viability counter screen (AID 1159515). Further: series mostly up to about 61 µM; nearly all actives have a fitted effect of over 55% in size. Put shortly: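 NFkB-bla ME-180 cells, 2,000/well, were plated overnight at 37 C, 5% CO2, then exposed to compounds in DMSO for 5 hr. After the bla FRET read, CellTiter-Glo was added to the same wells; luminescence was read after 30 min at room temperature.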

Assay [13] in a line: qHTS assay to identify small molecule agonists of the endoplasmic reticulum stress response signaling pathway (AID 1159516; active means well fitted activation curve with a large enough effect in the signal ratio in the repeat runs, not every such curve was filed as active; the % refers to the signal ratio; further: potency means the concentration at half of the fitted maximal effect). Put shortly: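 CellSensor ESRE-bla HeLa cells, carrying a beta-lactamase reporter driven by the ER stress response element, were plated overnight and exposed to compounds for 5 hr at 37 C. Reporter activity was read as FRET substrate fluorescence after 2 hr at room temperature.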

A short description of assay [14]: qHTS assay to identify small molecule agonists of the endoplasmic reticulum stress response signaling pathway - cell viability counter screen (AID 1159517). In short, it runs like this: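 Luminescence readout: CellTiter-Glo, 30 min RT, same wells as the ESRE-bla reporter read. HeLa ESRE-bla, 1,500 cells/well, o/n 37 C; cpd 5 hr 37 C/5% CO2.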
Assay [15] is described as follows: qHTS assay to identify small molecule antagonists of the retinoid-related orphan receptor gamma (ROR-gamma) signaling pathway - cell viability counter screen (AID 1159520; active means well fitted curve in the direction sought with a large enough effect in the repeat runs; an effect the other way counts as inactive or inconclusive; further: nearly all actives have a fitted effect of over 50% in size). Put shortly: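 Tet-on ROR gamma CHO cells (1,000/well) were plated 4 hr, given compounds in DMSO for 2 hr at 37 C, then induced with 1 uM final doxycycline for 16 hr. Viability was read as ATP by CellTiter-Glo luminescence after 30 min.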

Assay [16] in a line: qHTS assay to identify small molecule agonists of the AP-1 signaling pathway - cell viability counter screen (AID 1159525). Further: nearly all actives have a fitted effect of over 55% in size. In short, it runs like this: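 ME-180 AP-1-bla, 2500 cells/well, Opti-MEM + 0.5% dialyzed FBS; overnight 37 °C; cpd 15-pt titration, 5 h 37 °C; CellTiter-Glo 30 min RT; luminescence read; normalised to TOAB and DMSO controls.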
A short description of assay [17]: qHTS assay to identify small molecule agonists of the AP-1 signaling pathway (AID 1159526).
The target of assay [18] is Retinoic acid receptor RXR-alpha (Homo sapiens) (UniProt P19793). The assay can be described thus: qHTS assay to identify small molecule agonists of the RXR signaling pathway (AID 1159527). Further: nearly all actives have a fitted effect of over 35% in size. Put shortly:
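Reporter activation is measured as beta-lactamase activity via FRET substrate cleavage (emission 460/530 nm) in HEK 293T cells expressing an RXR-alpha-driven bla construct, following 16 hr compound exposure at 37 C.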

The nature of assay [19]: qHTS assay to identify small molecule agonists of the peroxisome proliferator-activated receptor delta (PPARd) signaling pathway - cell viability counter screen (AID 743211; active means well fitted curve in the direction sought with a large enough effect in the repeat runs; an effect the other way counts as inactive or inconclusive; further: nearly all actives have a fitted effect of over 55% in size). In short, it runs like this:
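Multiplexed format: after the 2 h room-temperature LiveBLAzer B/G FRET step, CellTiter-Glo was added to the same wells. Luminescence after 30 min gave cell viability; compound exposure was 17 h at 37C.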

Assay [20] concerns the target Nuclear receptor ROR-gamma (Homo sapiens) (UniProt P51449). The assay can be described thus: qHTS assay to identify small molecule antagonists of the retinoid-related orphan receptor gamma (ROR-gamma) signaling pathway (AID 1159521; active means well fitted curve in the direction sought with a large enough effect in the repeat runs; an effect the other way counts as inactive or inconclusive). In short, it runs like this:
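Readout: ONE-Glo luciferase luminescence, 30 min at room temperature. System: Tet-on RORγ CHO, RORE-LUC. Sequence: compound 2 h, doxycycline 1 uM final, 16 h at 37 C.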

Inconclusive results are not listed. Some compounds were tested as several samples or in several runs, with calls that do not always agree. Calls of active or inactive are those of the source. Unless noted, the call rests on the fitted dose curve.

Chain of Retinoic acid receptor RXR-alpha (Homo sapiens) (P19793 whole entry, looked up): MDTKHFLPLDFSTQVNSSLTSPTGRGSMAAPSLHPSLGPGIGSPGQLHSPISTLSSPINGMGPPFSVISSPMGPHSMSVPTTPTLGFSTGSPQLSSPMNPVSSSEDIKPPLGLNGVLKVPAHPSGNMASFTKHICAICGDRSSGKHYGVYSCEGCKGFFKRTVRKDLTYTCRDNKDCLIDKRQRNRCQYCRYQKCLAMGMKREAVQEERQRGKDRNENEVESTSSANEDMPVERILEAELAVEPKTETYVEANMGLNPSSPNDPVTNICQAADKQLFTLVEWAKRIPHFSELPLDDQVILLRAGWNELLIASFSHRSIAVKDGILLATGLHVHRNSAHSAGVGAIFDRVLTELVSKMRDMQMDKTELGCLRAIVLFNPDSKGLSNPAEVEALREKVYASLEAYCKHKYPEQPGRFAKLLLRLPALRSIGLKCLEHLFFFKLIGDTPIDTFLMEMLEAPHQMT
Chain of Vitamin D3 receptor (Homo sapiens) (P11473 whole entry, looked up): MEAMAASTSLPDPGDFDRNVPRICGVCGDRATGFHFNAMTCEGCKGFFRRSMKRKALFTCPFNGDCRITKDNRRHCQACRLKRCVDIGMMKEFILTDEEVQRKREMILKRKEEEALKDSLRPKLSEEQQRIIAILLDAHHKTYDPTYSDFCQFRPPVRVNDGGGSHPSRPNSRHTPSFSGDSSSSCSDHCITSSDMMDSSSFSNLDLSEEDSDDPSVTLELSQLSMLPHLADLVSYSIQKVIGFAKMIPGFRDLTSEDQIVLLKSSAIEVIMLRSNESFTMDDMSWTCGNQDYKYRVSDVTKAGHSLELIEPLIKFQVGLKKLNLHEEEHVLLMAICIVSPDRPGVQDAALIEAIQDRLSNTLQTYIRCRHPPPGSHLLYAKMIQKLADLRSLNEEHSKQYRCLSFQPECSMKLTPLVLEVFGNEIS

Consider `Cc1ccc(N)c(C)c1`, for which the compound was called inactive in assay [1], in assay [6] and in assay [8]. The Potency entry in assay [2], in assay [3], in [4], in assay [5], in assay [7] and in assay [9] was “inactive” in each case. Besides, the Potency entry in assay [10], in [11], in assay [12], in assay [13], in [14] and in assay [15] was “inactive” each time. Besides, the Potency result in [16], in assay [17] and in assay [18] was “inactive” throughout.
`CNC(=O)Oc1cccc(N=CN(C)C)c1`: the Potency result in assay [19], in [3], in assay [4], in assay [5], in [7] and in assay [9] was “inactive” in each case. Moreover, the Potency entry in assay [10], in assay [12], in [13], in assay [15], in [20] and in [16] was “inactive” throughout. Besides, the Potency entry in assay [17] and in [18] was “inactive” throughout. Besides, the compound was called inactive in assay [1] and in [8].
Take `OC[P+](CO)(CO)CO`: the Potency result in assay [19], in [2], in assay [5], in assay [7], in assay [9] and in [11] was “inactive” each time. The Potency result in assay [12], in [14], in assay [15], in assay [16], in assay [17] and in assay [18] was “inactive” each time. Moreover, the compound was called inactive in assay [1] and in assay [8]. Also, the Potency was 55.6 µM (active) and inactive in assay [10]; 1570 nM (active) in assay [13].
In the case of `NNCCO`, the Potency entry in assay [19], in assay [4], in [7], in [10], in [12] and in assay [13] was “inactive” each time. The Potency result in [14], in assay [15], in [16], in assay [17] and in [18] was “inactive” throughout. The call in assay [6] and in [8] was inactive.
As to `CC(C)(C)c1ccc(CCOc2ncnc3ccccc23)cc1`, the Potency entry in assay [19], in assay [2], in [4], in assay [5], in assay [7] and in [9] was “inactive” each time. In addition, the Potency result in assay [10], in [11], in [12], in assay [13], in [14] and in assay [15] was “inactive” each time. For the same compound, the Potency result in [16], in assay [17] and in [18] was “inactive” throughout. In addition, the compound was classed as inactive in assay [6] and in [8].
Turning to `CCCCCCCCCCCCCCCl`, the Potency result in assay [19], in assay [2], in assay [3], in assay [5], in assay [7] and in assay [9] was “inactive” each time. Further, the Potency result in assay [10], in [11], in assay [12], in assay [13], in assay [15] and in [20] was “inactive” each time. For the same compound, the Potency entry in [16], in assay [17] and in assay [18] was “inactive” in each case. Further, the call in [1] and in [8] was inactive.
